Test results as given in PubChem BioAssay AID504882 (Broad Institute, 2011).
Screen size: about 1,200 compounds; about 290 (24%) were called active. About 9% were inconclusive and are not listed. Not all results are given here. Measured potencies and affinities stand elsewhere. Values without a mark were called inactive. The rule behind the calls is not given here.

Assay: cytotoxicity in EBV lymphoblastoid cells, dose response, cytotoxicity control, cell-based, plate reader, cherry-picks, set 2 (AID 504882);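 note: 0% = neutral control wells and -100% = positive control wells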
Details: EBV lymphoblastoid cells (LCL) viability; series mostly up to 19.5 µM; activity change, negative = cytotoxicity: at the top concentration

Row | SMILES | activity change, negative = cytotoxicity
1 | CC1CCN(C(=O)/C(=C\c2cccs2)NC(=O)c2ccccc2)CC1 | 4.9%
2 | C=CCN(c1ccc(C(=O)Nc2ccc3c(c2)n(C)c(=O)n3C)cc1)S(C)(=O)=O | 6.74%
3 | COC(=O)c1cccc(COC(=O)c2ccccc2NC(=O)c2ccco2)c1 | 12.5%
4 | C[C@]12CC[C@@H]3c4ccc(OS(=O)(=O)O)cc4CC[C@H]3[C@@H]1CCC2=O | 24%
5 | COc1ccccc1C(=O)NC(=O)CSc1nnc(N)s1 | 15.9%
6 | c1csc(CNc2ncnc3ccc(-c4ccoc4)cc23)c1 | -6.02%
7 | COc1ccc(C(=O)CSc2nnc(Cc3ccccc3)o2)cc1 | 20.6%
8 | CC[C@H]1OC(=O)[C@H](C)[C@@H](O[C@H]2C[C@@](C)(OC)[C@@H](O)[C@H](C)O2)[C@H](C)[C@@H](O[C@@H]2O[C@H](C)C[C@H](N(C)C)[C@H]2O)[C@](C)(O)C[C@@H](C)C(=NOCOCCOC)[C@H](C)[C@@H](O)[C@]1(C)O | 20%
9 | N=C1S/C(=C\c2ccccc2)C(=O)N1c1ccc(F)cc1 | 4.09%
10 | CCC(=O)OC1c2ccccc2C(=O)N1Cc1ccccc1 (stereo unspecified) | 12.3%
11 | CNc1ccc(Br)cc(C(=O)/C=C/c2cccc(OC)c2)c1=O | -33%
12 | CNc1ccc(Br)cc(C(=O)/C=C/c2cc(OC)ccc2OC)c1=O | 12.3% [at 6.8 µM]
13 | CC(=O)/C=C/c1ccccc1O | 3.18%
14 | COC(=O)C1=C(C)N(CCCC(=O)O)C(=O)NC1c1cccc(Cl)c1Cl (stereo unspecified) | 16.1%
15 | O=C(CSc1nnc(NC(=O)c2ccc3c(c2)OCO3)s1)NCc1ccco1 | 14%
16 | CCOc1ccc(C(=O)Nc2nnc(SCC(=O)NCC3CCCO3)s2)cc1 (stereo unspecified) | 19.9%
17 | COc1ccc(C(=O)OCC(=O)c2c[nH]c3ccccc23)cc1OC | -0.621%
18 | O=C1NC(=O)/C(=C\c2ccc(OCc3cccc(C(=O)O)c3)c(Cl)c2)N1 | 2.65%
19 | O=C(CN(Cc1cccs1)C(=O)CNS(=O)(=O)c1ccccc1)NCc1ccco1 | 9.67%
20 | Cc1ccc(S(=O)(=O)N2CCN(C(=O)CSc3nnnn3C)C2)cc1 | 15.3%
21 | O=C(O)/C=C/c1ccc(Cn2ccnc2)cc1 | 8.15%
22 | Cc1ccccc1NC(=O)CN1C(=O)S/C(=C\c2cccn2-c2cccc(C(=O)O)c2)C1=O | 10.6%

Row | SMILES | activity change, negative = cytotoxicity
23 | CC(C)[C@H](N[C@@H](C)c1ccccc1)c1c(O)ccc2ccccc12 | 4.74%
24 | O=C(C1CC1)N1N=C(c2ccc(Br)cc2)CC1(O)C(F)(F)F (stereo unspecified) | -4.6%
25 | CN1CCN(CCOc2ccc(Cc3ccccc3)cc2)CC1 | 11.5%
26 | CN(C)S(=O)(=O)c1ccc(Cl)c(C(=O)NCCNC(=O)c2cc(S(=O)(=O)N(C)C)ccc2Cl)c1 | 10.8%
27 | CCCc1cc(=O)c2c(O)ccc(OC)c2o1 | 16.7%
28 | O=c1cc(C2CCCCC2)[nH]c(=O)[nH]1 | 27.8%
29 | CC(=O)OCC(=O)[C@@]1(O)CC[C@H]2[C@@H]3CCC4=CC(=O)CC[C@]4(C)[C@H]3[C@@H](O)C[C@@]21C | 12.8%
30 | O=C(CN1CCN(S(=O)(=O)c2ccc(F)cc2)CC1)Nc1cccc(C(F)(F)F)c1 | 0.696%
31 | O=C(/C=C/Nc1cccc(C(F)(F)F)c1)C(F)(F)F | 7.21%
32 | O=C(c1ccco1)N1CCN(S(=O)(=O)/C=C/c2ccccc2)CC1 | 6.55%
33 | O=C(Nc1ncccc1O)c1ccc(S(=O)(=O)NCc2ccco2)cc1 | 12%
34 | CCOC(=O)C1=C(C)N(C)C(=O)NC1c1ccccc1OC (stereo unspecified) | 9.56%
35 | Cc1cc(=S)[nH]c2ccccc12 | 4.96%
36 | CC(=O)Oc1ccc(C(=O)Nc2cccnc2)cc1 | 12.1%
37 | CC(C)CCNC(=O)C1CCN(S(=O)(=O)c2ccc3c(c2)CC(C)N3C(=O)C2CC2)CC1 (stereo unspecified) | -4.93%
38 | Cc1ccc2c(c1)N(CC(=O)N1CCCC1)C(=O)c1cccnc1O2 | 7.79%
39 | Cc1ccc(S(=O)(=O)N[C@H](C(=O)N2CCC(C(=O)N[C@@H](CC(=O)O)C(=O)O)CC2)C(C)C)cc1 | 11%
40 | Cc1ccc(NC(=O)c2ccc3c(c2)OCCO3)nc1 | -13.1%
41 | Cc1ccc(C(=O)Nc2ccc3c(c2)OCCO3)cc1 | -1.25%
42 | COc1ccc(OC)c(NC(=O)COC(=O)COc2ccc(Nc3ccccc3)cc2)c1 | 7.62%
43 | Cc1cc(C)c(S(=O)(=O)N2CCN(C(=O)c3ccccc3OCc3c(C)noc3C)CC2)c(C)c1 | 10.4%
44 | O=C(NCc1ccccc1Cl)C1CCCN1S(=O)(=O)c1ccc(F)cc1 (stereo unspecified) | 13.2%

Row | SMILES | activity change, negative = cytotoxicity
45 | COc1ccc(C=NNc2nc3ccccc3s2)cc1 | -1.54%
46 | N/C(=N\OC(=O)c1ccccc1)c1ccccn1 | -14.6%
47 | Cc1ccc(/C=C/c2nc3ccccc3s2)s1 | 19%
48 | C[C@@H]1CN([C@@H](C)CO)S(=O)(=O)c2ccc(/C=C/c3ccccc3)cc2O[C@@H]1CN(C)Cc1ccc(C(=O)O)cc1 | 0.346%
49 | O=C(NC1=NCCS1)c1cc2ccccc2o1 | -0.76%
50 | COc1ccc(C(=O)Nc2nnc(SCC(=O)NC3CC3)s2)cc1 | 2.73%
51 | c1ccc(-c2cn3c4c(sc3n2)CCCC4)cc1 | -0.762%
52 | Cc1cc(C)n2nc(CC(=O)NC3CCCCCC3)nc2n1 | 20.7%
53 | Cc1nc(SCC(=O)c2cccc([N+](=O)[O-])c2)n[nH]1 | 33.1%
54 | COc1ccc2cc3c(N)nn(C(=O)c4cccc([N+](=O)[O-])c4)c3nc2c1 | 9.99%
55 | CCn1c(SC(C)C)nnc1-c1c[nH]c2ccccc12 | 20.4%
56 | CC(=O)c1cccc(NC(=O)Nc2ccc(C(=O)N3CCOCC3)cc2)c1 | 14.3%
57 | COc1ccc(-c2csc(Nc3cccc(C)n3)n2)cc1OC | 33.9%
58 | CC[C@]1(C(=O)OC)[C@H]2C(=O)N(Cc3ccccc3)C(=O)[C@H]2[C@H]2CN=C(SCc3ccc(C#N)cc3)N21 | 4.38%
59 | COc1ccc(CN2C(=O)c3cccnc3C2Nc2cc(Cl)ccc2OC)cc1 (stereo unspecified) | 14.9%
60 | Clc1ccc(-c2cn3nc4c(nc3n2)CCCC4)cc1 | -9.43%
61 | COCCn1c(SCCN2CCOCC2)nc2c1c(=O)[nH]c(=O)n2C | 11.5%
62 | COc1cc2nc(N3CCN(C(=O)C4CCCO4)CC3)nc(N)c2cc1OC (stereo unspecified) | 12.8%
63 | O=C(Nc1ccc2c(c1)C(=O)OC2)c1ccc(C(F)(F)F)cc1 | 5.14%
64 | C/C(=N\Nc1ccc(C(F)(F)F)cc1[N+](=O)[O-])C(C)C | 4.95%
65 | COC(=O)c1ccc2nc(-c3cccc(N)c3)cn2c1 | 0.862%
66 | CCOC(=O)Nc1ccc2c(c1)N(C(=O)CN(C)C)c1ccccc1CC2 | 7.62%
